PubChem BioAssay AID1159580 (chemical genetic matrix, 2015)
In all, about 5,500 compounds went through this assay and about 2,000 (36%) were called active. Another 18% or so got no clear call; they are omitted. Rule as the data show it: active = normalized growth mostly below about 0.91 (no sharp cut-off); inconclusive = no clear call, values can overlap the other calls; inactive = mostly above about 0.92. Some of the results follow.

Assay: chemical genetic growth profiling, strain panel (AID 1159580);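 also: tested at 20 µM; growth read once vehicle control cultures reached saturation at 30 °C; 1 = growth at the plate median or of vehicle wells; lower values mean less growth of the strain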
Settings: growth OD

Measured: normalized growth

COc1cccc2c1cc([N+](=O)[O-])c1c(C(=O)O)cc3c(c12)OCO3
inactive: S. cerevisiae deletion strains, locus YJR066W, strain TOR1, hits give low values 0.912 | S. cerevisiae deletion strains, locus YJR075W, strain HOC1, hits give low values 1.04 | S. cerevisiae deletion strains, locus YKL009W, strain mrt4, hits give low values 0.967 | S. cerevisiae deletion strains, locus YKL068W, hits give low values 1.01 | S. cerevisiae deletion strains, locus YKL085W, strain MDH1 (second series), hits give low values 0.999 | S. cerevisiae deletion strains, locus YKL085W, strain MDH1, hits give low values 0.999 | S. cerevisiae deletion strains, locus YKL160W, strain elf1, hits give low values 1.01 | S. cerevisiae deletion strains, locus YKL190W, strain CNB1, hits give low values 1.02 | S. cerevisiae deletion strains, locus YKR001C, strain vps1, hits give low values 1.03 | S. cerevisiae deletion strains, locus YKR026C, strain gcn3, hits give low values 1.02 | S. cerevisiae deletion strains, locus YKR091W, strain srl3, hits give low values 1.02 | S. cerevisiae deletion strains, locus YLL001W, strain dnm1, hits give low values 1.01 | S. cerevisiae deletion strains, locus YLL026W, hits give low values 1.01 | S. cerevisiae deletion strains, locus YLL041C, strain sdh2, hits give low values 1.01 | S. cerevisiae deletion strains, locus YLR027C, strain aat2, hits give low values 1.02 | S. cerevisiae deletion strains, locus YLR039C, strain RIC1, hits give low values 1.06 | S. cerevisiae deletion strains, locus YLR058C, strain SHM2, hits give low values 1.01 | S. cerevisiae deletion strains, locus YLR102C, strain apc9, hits give low values 1.02 | S. cerevisiae deletion strains, locus YLR113W, strain HOG1, hits give low values 0.971 | S. cerevisiae deletion strains, locus YLR221C, strain rsa3, hits give low values 1.02 | S. cerevisiae deletion strains, locus YLR258W, strain gsy2, hits give low values 1.03 | S. cerevisiae deletion strains, locus YLR262C, strain YPT6 (second series), hits give low values 1 | S. cerevisiae deletion strains, locus YLR262C, strain YPT6, hits give low values 1.07 | S. cerevisiae deletion strains, locus YLR268W, strain sec22, hits give low values 1.06 | S. cerevisiae deletion strains, locus YLR320W, strain mms22, hits give low values 1.02 | S. cerevisiae deletion strains, locus YLR330W, strain CHS5, hits give low values 1.02 | S. cerevisiae deletion strains, locus YLR342W, strain FKS1 (second series), hits give low values 0.989 | S. cerevisiae deletion strains, locus YLR342W, strain FKS1, hits give low values 1.04 | S. cerevisiae deletion strains, locus YLR357W, strain rsc2, hits give low values 1.01 | S. cerevisiae deletion strains, locus YLR370C, strain arc18, hits give low values 1.03 | S. cerevisiae deletion strains, locus YLR371W, strain rom2, hits give low values 1.03 | S. cerevisiae deletion strains, locus YLR384C, strain iki3, hits give low values 1 | S. cerevisiae deletion strains, locus YLR418C, strain cdc73, hits give low values 1.01 | S. cerevisiae deletion strains, locus YML016C, strain PPZ1, hits give low values 1.01 | S. cerevisiae deletion strains, locus YML032C, strain rad52, hits give low values 0.99 | S. cerevisiae deletion strains, locus YML120C, strain ndi1, hits give low values 1.02 | S. cerevisiae deletion strains, locus YML124C, strain tub3, hits give low values 1.01 | S. cerevisiae deletion strains, locus YMR058W, strain fet3, hits give low values 1.02 | S. cerevisiae deletion strains, locus YMR078C, strain ctf18, hits give low values 1.02 | S. cerevisiae deletion strains, locus YMR125W, strain sto1, hits give low values 1.03 | S. cerevisiae deletion strains, locus YMR129W, hits give low values 1.02 | S. cerevisiae deletion strains, locus YMR205C, strain PFK2, hits give low values 1.05 | S. cerevisiae deletion strains, locus YMR223W, strain ubp8, hits give low values 1.01 | S. cerevisiae deletion strains, locus YMR231W, strain pep5, hits give low values 1.03 | S. cerevisiae deletion strains, locus YMR307W, strain GAS1, hits give low values 0.988 | S. cerevisiae deletion strains, locus YNL067W, strain RPL9B, hits give low values 1.04 | S. cerevisiae deletion strains, locus YNL071W, strain lat1, hits give low values 1.02 | S. cerevisiae deletion strains, locus YNL183C, strain NPR1, hits give low values 0.917 | S. cerevisiae deletion strains, locus YNL209W, strain ssb2, hits give low values 1.02 | S. cerevisiae deletion strains, locus YNL233W, strain BNI4, hits give low values 1.03 | S. cerevisiae deletion strains, locus YNL248C, strain rpa49, hits give low values 1.01 | S. cerevisiae deletion strains, locus YNL250W, strain rad50, hits give low values 1.01 | S. cerevisiae deletion strains, locus YNL271C, strain bni1, hits give low values 1.01 | S. cerevisiae deletion strains, locus YNL298W, strain CLA4, hits give low values 0.97 | S. cerevisiae deletion strains, locus YNL307C, strain MCK1, hits give low values 1.03 | S. cerevisiae deletion strains, locus YNL322C, strain KRE1 (second series), hits give low values 1.01 | S. cerevisiae deletion strains, locus YNL322C, strain KRE1, hits give low values 1 | S. cerevisiae deletion strains, locus YNR049C, strain mso1, hits give low values 1.02 | S. cerevisiae deletion strains, locus YNR052C, strain pop2, hits give low values 1 | S. cerevisiae deletion strains, locus YOL006C, strain TOP1, hits give low values 1.09 | S. cerevisiae deletion strains, locus YOL012C, strain htz1 1.07 | S. cerevisiae deletion strains, locus YOL147C, strain pex11, hits give low values 1.01 | S. cerevisiae deletion strains, locus YOR001W, strain rrp6, hits give low values 1.01 | S. cerevisiae deletion strains, locus YOR061W, strain CKA2, hits give low values 1.02 | S. cerevisiae deletion strains, locus YOR069W, strain VPS5, hits give low values 1.01 | S. cerevisiae deletion strains, locus YOR070C, strain gyp1, hits give low values 1.01 | S. cerevisiae deletion strains, locus YOR080W, strain dia2, hits give low values 1.02 | S. cerevisiae deletion strains, locus YOR083W, strain WHI5, hits give low values 1 | S. cerevisiae deletion strains, locus YOR106W, strain vam3, hits give low values 1.01 | S. cerevisiae deletion strains, locus YOR136W, strain idh2, hits give low values 1.02 | S. cerevisiae deletion strains, locus YOR144C, strain elg1, hits give low values 1.01 | S. cerevisiae deletion strains, locus YOR184W, strain ser1, hits give low values 1 | S. cerevisiae deletion strains, locus YOR231W, strain MKK1, hits give low values 0.928 | S. cerevisiae deletion strains, locus YOR265W, strain rbl2, hits give low values 1.01 | S. cerevisiae deletion strains, locus YOR270C, strain vph1, hits give low values 1.04 | S. cerevisiae deletion strains, locus YOR290C, strain snf2, hits give low values 0.995 | S. cerevisiae deletion strains, locus YOR316C, strain cot1, hits give low values 1.02 | S. cerevisiae deletion strains, locus YPL051W, strain arl3, hits give low values 1.01 | S. cerevisiae deletion strains, locus YPL055C, strain LGE1, hits give low values 1.04 | S. cerevisiae deletion strains, locus YPL078C, strain atp4, hits give low values 1.01 | S. cerevisiae deletion strains, locus YPL106C, strain sse1, hits give low values 1.03 | S. cerevisiae deletion strains, locus YPL240C, strain hsp82, hits give low values 1.01 | S. cerevisiae deletion strains, locus YPL241C, strain CIN2, hits give low values 1.01 | S. cerevisiae deletion strains, locus YPL256C, strain CLN2, hits give low values 0.926 | S. cerevisiae deletion strains, locus YPR119W, strain clb2, hits give low values 1.02 | S. cerevisiae deletion strains, locus YPR141C, strain kar3, hits give low values 1.02 | S. cerevisiae deletion strains, locus YPR163C, strain tif3, hits give low values 1.02 | S. cerevisiae deletion strains, locus YPR167C, strain met16, hits give low values 1.02 | S. cerevisiae deletion strains, strain wtn01, hits give low values 1.05 | S. cerevisiae strains, strain wild type, hits give low values 1.02
